The panel holds about 79,000 compounds, 15% with a hit somewhere; the sample as a whole holds those more often. A number with no mark means an inactive call. Calls of active or inactive are those of the source. No stated cut-off is given here; in the data, active means growth inhibition above about 70%; inactive means the rest.
Assays:
[1] = NCI Yeast Anticancer Drug Screen. Data for the rad50 strain (AID 155);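 further: 0% = growth of vehicle-only cultures of the same strain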; details: S. cerevisiae rad50 strain growth inhibition, stronger effect = higher value
Outline: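 Cells are treated with compound, grown, and their growth is then scored against vehicle-only cultures of the same repair-deficient yeast strain.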

[2] = NCI Yeast Anticancer Drug Screen. Data for the mec2-1 strain (AID 157); details: S. cerevisiae mec2-1 strain, stronger effect = higher value
Outline: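 Strain: mec2-1 (DNA repair/cell cycle alteration). Compound exposure, then growth measured; inhibition expressed relative to vehicle.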

[3] = NCI Yeast Anticancer Drug Screen. Data for the sgs1 mgt1 strain (AID 161);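 further: 0% = growth of cultures given vehicle only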; details: S. cerevisiae sgs1 mgt1 strain, stronger effect = higher value
Outline: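 Inhibition of yeast growth, normalised to vehicle-treated controls, is reported for a strain bearing genetic alterations in DNA damage repair.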

[4] = NCI Yeast Anticancer Drug Screen. Data for the cln2 rad14 strain (AID 165);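 further: 0% = growth equal to vehicle treated cultures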; details: S. cerevisiae cln2 rad14 strain, stronger effect = higher value
Outline: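 Compounds are applied to the cln2 rad14 yeast strain, and growth is then compared with that of vehicle-treated cultures to give inhibition.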

[5] = NCI Yeast Anticancer Drug Screen. Data for the bub3 strain (AID 167); details: S. cerevisiae bub3 mutant strain, stronger effect = higher value
Outline: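 Part of a panel of yeast mutants defective in DNA damage repair or cell cycle regulation. Each strain is grown with compound, and inhibition is calculated relative to solvent-treated cultures.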

[6] = NCI Yeast Anticancer Drug Screen. Data for the mlh1 rad18 strain (AID 175); details: S. cerevisiae mlh1 rad18 strain growth inhibition, stronger effect = higher value
Outline: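 Read-out is yeast growth inhibition, calculated against vehicle-only controls. The compound was applied to a strain engineered with DNA damage repair alterations.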

[7] = at 5.0 µM (retest, dose inferred, filed as 0.5)
[8] = at 50.0 µM (retest, dose inferred, filed as 5.0)

| SMILES | growth inhibition [1, 7] | growth inhibition [1, 8] | growth inhibition ([1]; at 50.0 µM) | growth inhibition [2, 7] | growth inhibition [2, 8] | growth inhibition ([2]; at 50.0 µM) | growth inhibition [3, 7] | growth inhibition [3, 8] | growth inhibition ([3]; at 50.0 µM) | growth inhibition [4, 7] | growth inhibition [4, 8] | growth inhibition ([4]; at 50.0 µM) | growth inhibition [5, 7] | growth inhibition [5, 8] | growth inhibition ([5]; at 50.0 µM) | growth inhibition [6, 7] | growth inhibition [6, 8] | growth inhibition ([6]; at 50.0 µM) |
| --- | --- | --- | --- | --- | --- | --- | --- | --- | --- | --- | --- | --- | --- | --- | --- | --- | --- | --- |
| Cc1cc(N=Nc2ccncc2C)ccc1N | -69% | 98% (active) | 92.5% (active) | -50% | 87% (active) | 52.5% | -34% | 98% (active) | 75.6% (active) | -45% | 92% (active) | 48.9% | -40% | 98% (active) | 89% (active) | -72% | 96% (active) | 66.7% |
| COC(=O)/C=N/O | -17% | 7% | -19.4% | -9% | -6% | -6.9% | -5% | -4% | 8.85% | 7% | -1% | 0.85% | -19% | -1% | -14.9% | -2% | -6% | 36.3% |
| O=C(O)c1ccc(C(O)(c2ccccc2)c2ccccc2)cc1 | -9% | 65% | 63.4% | 11% | 95% (active) | 86% (active) | -9% | 90% (active) | 98% (active) | -1% | 90% (active) | 82.3% (active) | -3% | 97% (active) | 77.7% (active) | 3% | 93% (active) | 96.4% (active) |
| CCC(C)SSc1ccccc1C(=O)Nc1ccc(Cl)cc1 (stereo unspecified) | 3% | 52% | 79.5% (active) | 14% | 93% (active) | 93.9% (active) | -12% | 83% (active) | 91.7% (active) | -5% | 85% (active) | 74.1% (active) | -2% | 93% (active) | 91.3% (active) | 7% | 91% (active) | 87.7% (active) |
| O=C1CC2(CCN(CC3COc4ccccc4O3)CC2)C(=O)N1N1CCCCCC1 (stereo unspecified) | 51% | 66% | 77% (active) | 33% | 41% | 70.4% (active) | 62% | 66% | 82.8% (active) | 78% (active) | 83% (active) | 84% (active) | 48% | 68% | 85.5% (active) | 37% | 75% (active) | 83.8% (active) |
| CCCc1cc2c(cc1O)CC[C@@H]1[C@@H]2CC[C@]2(C)[C@@H](O)CC[C@@H]12 | -25% | 96% (active) | 86.5% (active) | -30% | 96% (active) | 85.8% (active) | -30% | 98% (active) | 84.5% (active) | -4% | 77% (active) | 88.5% (active) | -33% | 97% (active) | 87.6% (active) | -46% | 96% (active) | 80.7% (active) |
| O=C(CC1(O)C(=O)Nc2c(Cl)cc(Cl)cc21)c1ccc(Br)cc1Br (stereo unspecified) | 55% | 98% (active) | 92.3% (active) | 96% (active) | 99% (active) | 90.8% (active) | 97% (active) | 92% (active) | 91.3% (active) | 94% (active) | 93% (active) | 90.7% (active) | 97% (active) | 93% (active) | 93.8% (active) | 58% | 98% (active) | 92.2% (active) |
| Cc1nc2c([N+](=O)[O-])c(N3CCCCC3)c([N+](=O)[O-])cc2[nH]1 | 10% | 97% (active) | 98.8% (active) | 13% | 98% (active) | 99% (active) | 13% | 98% (active) | 99.1% (active) | 17% | 94% (active) | 97.7% (active) | 0% | 83% (active) | 98.7% (active) | 8% | 98% (active) | 99.1% (active) |
| COC1=CC(=O)c2c(O)c3c(c(O)c2C1=O)OC1(Oc2c(cc4cc(C)oc(=O)c4c2O)CC1O)C3O (stereo unspecified) | 96% (active) | 97% (active) | 91.1% (active) | 98% (active) | 99% (active) | 92.5% (active) | 97% (active) | 98% (active) | 92.8% (active) | 98% (active) | 99% (active) | 90.5% (active) | 99% (active) | 99% (active) | 91% (active) | 97% (active) | 98% (active) | 91% (active) |
| CN(C)N=Nc1ccc(-c2ccccc2)cc1 | 24% | 95% (active) | 87.8% (active) | 42% | 92% (active) | 78.3% (active) | 6% | 60% | 81.8% (active) | 30% | 85% (active) | 74.2% (active) | 37% | 64% | 86.5% (active) | 38% | 89% (active) | 84.5% (active) |
| O=C(Nc1ccc(Cl)cc1)Nc1cc(Cl)ccc1O | -2% | 22% | 93% (active) | 0% | 35% | 96.2% (active) | -1% | 28% | 90.3% (active) | -8% | 27% | 94% (active) | -4% | 19% | 96.5% (active) | -3% | 30% | 97.5% (active) |
| O=C(O)c1nnsc1-c1ccc(-c2snnc2C(=O)O)cc1 | 2% | 14% | 22% | -2% | 18% | 23.1% | -4% | 30% | -6.3% | 21% | 0% | 39.3% | 25% | 6% | 35.1% | 7% | 9% | 3.3% |
